Many of the other results were omitted from the sample, so hits are more common in it than they were.
KDM5B inh = Primary screen for KDM5B Histone Demethylases FDH-coupled qHTS. 2.6% of 220,000 active. Potency, µM (doses to about 57.7 µM), hits mostly inhibitors. Lysine-specific demethylase 5B (Homo sapiens), Q9UGL1. KDM5B demethylase, FDH-coupled NADH fluorescence (FDH is formaldehyde dehydrogenase); active = well fitted inhibition curve with a large enough effect; note: nearly all actives have a fitted effect of over 70% in size
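Compound dilutions met 200 nM (final) KDM5BΔAP for 10 min at room temperature before substrate addition. The substrate mix held 12.5 µM H3K4me3 with cofactors 25 µM α-ketoglutarate and 50 µM Fe²⁺. NADH signal gain over 30 min defined activity.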
Each line names hits and unclear results; the compound was inactive in the other large screens.

Cc1[nH]c2ccc(C(=O)NCCN3CCN(C)CC3)cc2c1C	none
COC(=O)[C@@H]1Cc2c([nH]c3ccccc23)[C@H]2C[C@H](N3CCCCC3)C[C@@H](c3ccccc3F)N21	none
COc1cc(NC(=O)c2cc3n(n2)CC(c2ccc(Cl)cc2)OC3)c(OC)cc1Cl (stereo not given)	none
CCn1cnnc1-c1nn(C)c2c1CN(C(=O)CCC(=O)N1CC(=O)Nc3ccccc31)CC2	KDM5B inh 14.1µM
CCOc1cc(=O)n2c(c1C(=O)NCc1ccccc1F)CCCCC2	none
COc1ccc(-c2[nH]nc3ncc(-c4ccc(CO)cc4)nc23)cc1F	none
N#Cc1cccc(-c2ccnc(N[C@H]3CO[C@H]4[C@@H]3OC[C@H]4OC(=O)Nc3ccccc3)n2)c1	none
S=C(NCCC(c1ccccc1)c1ccccc1)NC1CC1	none
CC(C)CN(C)C(=O)c1cc(-c2cnn(C(C)C)c2)nc2cc(F)ccc12	KDM5B inh 28.2µM
CC(SC1CCCC1)C(=O)Nc1cccc(Cl)c1 (stereo not given)	none
CNC(=O)C(C)Sc1n[nH]c(-c2ccc(OC)cc2OC)n1 (stereo not given)	none
COC(=O)c1cccc(C(=O)NCC2CCCCC2)c1	none
CCn1cc(C(=O)N[C@@H]2COCC[C@@H]2OCC2CC2)c(=O)c2ccc(C)nc21	none
O=C(NCc1cccc(F)c1)c1nc(-c2cccc3[nH]ccc23)no1	none
CN(C)c1cc(=O)c2ccnc(-c3ccc(N4CCOCC4)cc3)c2o1	KDM5B inh 32µM
CN(C)C(CNC(=O)C1CC=CCC1)c1ccsc1 (stereo not given)	none
CN(C)C(=O)c1ccc2c(c1)N(C)C(CC(=O)NC(C)(C)c1ccccc1)CO2 (stereo not given)	none
COc1ccc2cc(CN(C)C(=O)C3CCN(S(=O)(=O)c4ccccc4F)CC3)ccc2c1	none
COC(=O)c1c(NC(=O)c2ccccc2)c2cc(NC3CCOCC3)cnc2n1CC1CCCO1 (stereo not given)	none
Cc1ccc(C(=O)NCCCNC(=O)c2cc3ccccc3[nH]2)cc1	none
Cn1c(NCCCO)nc2c1c(=O)n(Cc1cccc(Cl)c1)c(=O)n2C	none
COc1cccc(CN2CCCC(COc3ccccc3C(=O)NC(C)C)C2)n1 (stereo not given)	none
COc1ccc2c(c1)OCCN(c1ccc(NC(=O)c3ccc(F)cc3)cc1C(=O)O)C2	none
O=C1CCC2(CCN(c3nc4ccccc4s3)CC2)CN1Cc1cccnc1	none
COC(=O)c1c(C)[nH]c(-c2ccc(OC)cc2F)c1C1C(=O)Nc2ccccc21 (stereo not given)	none
Clc1ccc2nc(-c3nc(C4CCOC4)no3)cn2c1 (stereo not given)	KDM5B inh 22.4µM
Cc1cc(C[C@@H]2COC[C@@H]2NC(=O)c2csc(Cc3ccccc3)n2)on1	none
O=C(c1nc2c(o1)CCN(Cc1cc(F)ccc1F)CC2)N1CCOCC1	none
Cc1cc(C(=O)N[C@@H]2CN(c3ccncn3)C[C@H]2CN(C)C)no1	none
O=c1ncn(Cc2ccccc2)c2ccc(-c3ccc(O)c(F)c3)nc12	none
Cc1cc(C)c(C)c(S(=O)(=O)NCCC(=O)Nc2nccs2)c1C	none
O=C(NCCc1noc(-c2ccccc2)n1)c1ccc(Cl)s1	none
CC(c1cccs1)N(C)C(=O)Cc1n[nH]c(=O)c2ccccc12 (stereo not given)	none
Cc1c(CN(C)C(=O)c2cc(-c3ccccc3)nc3ccc(Br)cc23)cnn1C	none
Cc1nc2cc(NC(=O)COc3ccccc3C)ccc2o1	none
COc1ccc(C2Cn3nnc(-c4noc(-c5ccsc5)n4)c3CO2)cc1 (stereo not given)	none
Cc1[nH]c2ccccc2c1C(=O)/C(C#N)=C\c1ccccc1Cl	none
Cc1noc(-c2cccn3c(CNC(=O)c4ccoc4)nnc23)n1	KDM5B inh 28µM
O=C(OCC(=O)c1c[nH]c2ccccc12)c1ccc([N+](=O)[O-])cc1Cl	none
CNC(=O)c1cc(-c2ccc(N3CCOCC3)cc2)cc2c1OCCN2Cc1cccnc1	none
COc1cccc(CN2CCOC3CCN(CCCc4ccccc4)CC3C2=O)c1 (stereo not given)	none
O=c1c2nnn(Cc3ccccc3)c2ncn1Cc1nc(-c2ccc(OC(F)(F)F)cc2)no1	none
Cn1cc([C@@H](NC(=O)c2ccccc2N2CCCC2)C2CC(O)C2)cn1 (stereo not given in full)	KDM5B inh 22µM
COc1ccc(-c2cnc3[nH]cc(CC(=O)NCc4cnccn4)c3c2)cc1	none
Cc1cc(C)c(C(=O)c2ccc(C(=O)N3CCCCC3)cc2)c(C)c1	none
CC1CCN(C(=O)CN(C)CC(=O)Nc2c(Cl)cccc2Cl)CC1	none
COc1ccc(-c2nc(C3CC3)nc3c2CCN([S+](=O)([O-])c2cccc(C(F)(F)F)c2)CC3)cc1	none
CN(C(=O)Cc1ccc(F)cc1)C1CCCc2ccccc21 (stereo not given)	none
COc1ccccc1CN1CCCn2nc(C)c(-c3ccccc3C(N)=O)c21	KDM5B inh 32µM
